Activity calls are given as the source filed them.

For one assay, the target named is Albumin (Bos taurus) (UniProt P02769). In words: bovine serum albumin binders on microarray, profiling panel, artefact control for SMM control protein annotation, biochemical, small-molecule microarray, Alexa647 label, 635/667 nm fluorescence (AID 1118).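 Further: score merges 667 nm emission intensity and signal-to-noise per printed compound spot.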 The following applies: BSA-A647 binding, fluorescence 635 nm, higher = more signal.
Sequence of Albumin (Bos taurus) (P02769 whole entry, looked up): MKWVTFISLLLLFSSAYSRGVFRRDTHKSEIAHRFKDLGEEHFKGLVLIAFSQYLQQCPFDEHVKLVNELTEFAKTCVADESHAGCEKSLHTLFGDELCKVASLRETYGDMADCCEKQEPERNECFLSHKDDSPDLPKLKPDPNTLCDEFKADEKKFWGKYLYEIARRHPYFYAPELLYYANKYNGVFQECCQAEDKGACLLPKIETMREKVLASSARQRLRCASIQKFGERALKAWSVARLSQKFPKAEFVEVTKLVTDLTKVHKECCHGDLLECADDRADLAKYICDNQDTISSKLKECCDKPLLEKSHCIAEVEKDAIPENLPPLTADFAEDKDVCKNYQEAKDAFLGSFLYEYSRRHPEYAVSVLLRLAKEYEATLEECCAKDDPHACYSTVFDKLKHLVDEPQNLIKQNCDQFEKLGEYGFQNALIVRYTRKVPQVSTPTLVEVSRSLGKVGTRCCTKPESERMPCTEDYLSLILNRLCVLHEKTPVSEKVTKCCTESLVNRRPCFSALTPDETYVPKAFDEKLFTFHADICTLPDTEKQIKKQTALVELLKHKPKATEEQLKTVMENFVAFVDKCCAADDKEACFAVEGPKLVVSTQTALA
Assay [1] in a line: small-molecule microarray binders of probe aXIP, primary screen, biochemical, NeuroSMM set, 635/667 nm fluorescence (AID 1119).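 Further: probe is the protein aXip251-270 applied at 1 µg/mL to compound-printed slides; binding of probe to printed compounds measured as 667 nm fluorescence plus signal to noise.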 The settings on record: higher = more signal, called active from +8 up or from −8 down.
Assay [2] can be described thus: small-molecule binders of probe aNOTCH3, primary screen, biochemical, small-molecule microarray, 635/667 nm fluorescence (AID 1120).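 Further: probe is a biotin-tagged antibody raised against NOTCH3 rather than NOTCH3 protein; score merges spot fluorescence near 667 nm with spot signal to noise.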 The settings on record: higher = more signal.
The nature of assay [3]: small-molecule binders of probe aNOTCH2, primary screen, biochemical, small-molecule microarray, 635/667 nm fluorescence (AID 1121).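 Further: score merges feature fluorescence read at 667 nm with its signal to noise.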 The settings on record: higher = more signal.
Assay [4] concerns the target Carbonic anhydrase 2 (Homo sapiens) (UniProt P00918). The assay can be described thus: CAII small-molecule binders, profiling panel, biochemical, small-molecule microarray, Alexa647-labelled CAII (AID 1122). The following applies: CAII-A647 binding fluorescence, higher = more signal.
Assay [5] can be described thus: COS7 lysate on small-molecule microarray, probe aHis, 635 nm (AID 1123).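 Further: z-score combines 667nm fluorescence intensity with signal-to-noise per printed compound spot.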 The following applies: COS7 cell lysate, fluorescence, higher = more signal.
The nature of assay [6]: compound binding in COS7 lysate, probe aLAP1, primary screen, cell lysate, small-molecule microarray (AID 1124).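 Further: lysate comes from COS7 cells expressing LAP1 and is applied at 0.3 µg/mL; score merges spot fluorescence near 667 nm with signal-to-noise over triplicate slides.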 The following applies: probe aLAP1, fluorescence, higher = more signal.
In another assay the test system is Sam68 (KHDRBS1). The assay can be described thus: Sam68 small-molecule binders, primary screen, biochemical, small-molecule microarray, 635 nm fluorescence (AID 1125).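 Further: score merges 667 nm channel intensity with signal to noise over triplicate slides.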 The following applies: small-molecule microarray binding, higher = more signal.
For assay [7], the system named is Chordin-like protein 2 (CHRDL2). The assay can be described thus: CHRDL2 small-molecule binders, primary screen, biochemical, small-molecule microarray, 635 nm fluorescence (AID 1126).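 Further: printed compound slides probed with Chrdl2 protein at 4 µg/mL for 1 h at 4 C; score merges 667 nm emission intensity with signal to noise over three replicate slides.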 The following applies: small-molecule microarray binding, fluorescence 635 nm; higher = more signal.
For assay [8], the target named is Concanavalin-A (Canavalia ensiformis) (UniProt P02866). The assay can be described thus: ConA small-molecule binders, primary screen, artefact control for SMM control protein annotation, biochemical, small-molecule microarray, Alexa647 label, 635 nm (AID 1127).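 Further: z combines 667 nm emission intensity with signal-to-noise across three replicate slides.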 The settings on record: ConA-A647 binding fluorescence, higher = more signal.
Sequence of Concanavalin-A (Canavalia ensiformis) (P02866 whole entry, looked up): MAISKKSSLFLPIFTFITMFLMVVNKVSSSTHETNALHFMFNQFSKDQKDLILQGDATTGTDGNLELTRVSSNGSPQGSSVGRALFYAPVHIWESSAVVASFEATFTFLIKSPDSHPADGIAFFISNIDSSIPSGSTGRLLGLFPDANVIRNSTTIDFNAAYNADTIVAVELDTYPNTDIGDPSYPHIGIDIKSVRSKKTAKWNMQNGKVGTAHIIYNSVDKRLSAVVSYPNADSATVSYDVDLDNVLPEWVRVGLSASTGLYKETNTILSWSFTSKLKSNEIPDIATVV
Assay [9] in a line: anti-His antibody binders, primary screen, artefact control for SMM control protein annotation, biochemical, small-molecule microarray, 635 nm fluorescence (AID 1128).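 Further: score merges feature fluorescence with signal-to-noise for each printed compound spot.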 The settings on record: anti-His Alexa647 antibody binding, higher = more signal.
Assay [10] deals with Human papillomavirus type 1a E7 protein (residues 1-88). The assay can be described thus: HPV1a E7 small-molecule binders, primary screen, biochemical, small-molecule microarray, residues 1-88, 635 nm (AID 1129). The settings on record: small-molecule microarray binding, fluorescence 635 nm; higher = more signal.
In assay [11] the target is Focal adhesion kinase 1 (Homo sapiens) (UniProt Q05397). In words: small-molecule microarray binders of FAK, primary screen, biochemical, 635/667 nm fluorescence, BSA, DTT (AID 1130).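 Further: composite of spot emission at 667 nm and signal to noise over triplicate slides.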 The settings on record: PTK2 binding, 635 nm fluorescence, higher = more signal.
Sequence of Focal adhesion kinase 1 (Homo sapiens) (Q05397 whole entry, looked up): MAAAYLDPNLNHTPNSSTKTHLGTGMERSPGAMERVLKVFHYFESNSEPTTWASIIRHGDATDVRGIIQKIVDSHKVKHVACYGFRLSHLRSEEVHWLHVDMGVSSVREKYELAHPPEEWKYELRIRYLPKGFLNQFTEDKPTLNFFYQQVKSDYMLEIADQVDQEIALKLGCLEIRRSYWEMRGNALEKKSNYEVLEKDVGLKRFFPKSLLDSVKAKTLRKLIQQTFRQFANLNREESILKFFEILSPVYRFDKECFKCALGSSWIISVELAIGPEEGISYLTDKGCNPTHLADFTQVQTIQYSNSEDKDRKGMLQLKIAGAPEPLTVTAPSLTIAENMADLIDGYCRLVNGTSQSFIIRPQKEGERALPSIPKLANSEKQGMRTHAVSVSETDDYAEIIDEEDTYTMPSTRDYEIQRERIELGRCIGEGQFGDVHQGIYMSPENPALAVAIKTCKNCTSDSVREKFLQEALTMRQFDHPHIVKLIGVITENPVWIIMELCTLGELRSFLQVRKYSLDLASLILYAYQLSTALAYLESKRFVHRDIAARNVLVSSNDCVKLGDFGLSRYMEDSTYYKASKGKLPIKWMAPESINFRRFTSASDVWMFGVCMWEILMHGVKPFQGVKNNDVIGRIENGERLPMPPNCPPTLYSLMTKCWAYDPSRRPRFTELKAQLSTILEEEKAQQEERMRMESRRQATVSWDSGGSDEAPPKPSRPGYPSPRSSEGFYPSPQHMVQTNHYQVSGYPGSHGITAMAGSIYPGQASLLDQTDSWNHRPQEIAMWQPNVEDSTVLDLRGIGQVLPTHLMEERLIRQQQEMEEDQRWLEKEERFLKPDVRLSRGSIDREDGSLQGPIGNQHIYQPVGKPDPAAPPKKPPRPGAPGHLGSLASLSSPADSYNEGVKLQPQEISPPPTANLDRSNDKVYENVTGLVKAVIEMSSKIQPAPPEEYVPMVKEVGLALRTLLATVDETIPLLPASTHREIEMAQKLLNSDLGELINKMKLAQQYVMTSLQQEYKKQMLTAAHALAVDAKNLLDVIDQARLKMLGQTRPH
Assay [12] has as its system Fibrinogen (Alexa647-labelled). In words: fibrinogen binders on compound microarrays, profiling panel, artefact control for SMM control-protein annotation, biochemical, small-molecule microarray, 635/667 nm fluorescence (AID 1131).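 Further: z-score merges 667 nm fluorescence with per-spot signal-to-noise over triplicate slides.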 The settings on record: fibrinogen-A647 binding fluorescence, higher = more signal.
Assay [13] addresses Follistatin (Homo sapiens) (UniProt P19883). In words: follistatin binders on small-molecule microarrays, primary screen, biochemical, small-molecule microarray, 635/667 nm fluorescence (AID 1132). The following applies: FST binding, 635 nm fluorescence, higher = more signal.
For assay [14], the target named is Fibroblast growth factor 2 (Homo sapiens) (UniProt P09038). In words: FGF2 binders on small-molecule microarrays, primary screen, biochemical, small-molecule microarray, 635/667 nm fluorescence (AID 1133). The settings on record: small-molecule microarray binding, FGF2, fluorescence 635/667; higher = more signal.
Sequence of Fibroblast growth factor 2 (Homo sapiens) (P09038 whole entry, looked up): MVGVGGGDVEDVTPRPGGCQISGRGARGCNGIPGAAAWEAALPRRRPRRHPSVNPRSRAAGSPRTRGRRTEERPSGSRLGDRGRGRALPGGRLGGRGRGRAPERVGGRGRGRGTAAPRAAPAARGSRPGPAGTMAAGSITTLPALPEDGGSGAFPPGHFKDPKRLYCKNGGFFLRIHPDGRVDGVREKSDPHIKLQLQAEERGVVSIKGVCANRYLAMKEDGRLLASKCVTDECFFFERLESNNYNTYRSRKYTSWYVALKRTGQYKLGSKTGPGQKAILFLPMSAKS
The nature of assay [15]: mitochondrial membrane potential change in A549 cells, profiling panel, cell-based, JC-1 fluorescence, basal, 24 h, 100 nL (AID 1138).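 Further: A549 lung adenocarcinoma cells under basal conditions with no added stimulus; test concentration not given here.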 The settings on record: higher = more signal.
Another assay concerns Lefty1. The assay can be described thus: Lefty1 binders on small-molecule microarrays, primary screen, biochemical, small-molecule microarray, 635/667 nm fluorescence (AID 1139). The settings on record: small-molecule microarray binding, fluorescence 635/667; higher = more signal.
For assay [16], the system named is wheat germ agglutinin (Triticum aestivum), Alexa647-labelled. In words: wheat germ agglutinin binders on compound microarrays, profiling panel, artefact control for SMM control-protein annotation, biochemical, small-molecule microarray, 635/667 nm fluorescence (AID 1140).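 Further: score merges 667 nm feature emission with signal to noise over triplicate slides.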 The settings on record: WGA-A647 binding, 635 nm fluorescence, higher = more signal.
Assay [17] concerns the target Luciferin 4-monooxygenase (Photinus pyralis) (UniProt P08659). In words: firefly luciferase enzyme inhibitors, primary screen, biochemical, luminescence, purified enzyme, 2006 set (AID 1141).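 Further: cell-free assay with purified firefly luciferase at 100 ng per well in PBS; test concentration not given here.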 The following applies: SteadyGlo luminescence, 30 min, higher = more signal, called active from +8 up or from −8 down.

Sequence of Luciferin 4-monooxygenase (Photinus pyralis) (P08659 whole entry, looked up): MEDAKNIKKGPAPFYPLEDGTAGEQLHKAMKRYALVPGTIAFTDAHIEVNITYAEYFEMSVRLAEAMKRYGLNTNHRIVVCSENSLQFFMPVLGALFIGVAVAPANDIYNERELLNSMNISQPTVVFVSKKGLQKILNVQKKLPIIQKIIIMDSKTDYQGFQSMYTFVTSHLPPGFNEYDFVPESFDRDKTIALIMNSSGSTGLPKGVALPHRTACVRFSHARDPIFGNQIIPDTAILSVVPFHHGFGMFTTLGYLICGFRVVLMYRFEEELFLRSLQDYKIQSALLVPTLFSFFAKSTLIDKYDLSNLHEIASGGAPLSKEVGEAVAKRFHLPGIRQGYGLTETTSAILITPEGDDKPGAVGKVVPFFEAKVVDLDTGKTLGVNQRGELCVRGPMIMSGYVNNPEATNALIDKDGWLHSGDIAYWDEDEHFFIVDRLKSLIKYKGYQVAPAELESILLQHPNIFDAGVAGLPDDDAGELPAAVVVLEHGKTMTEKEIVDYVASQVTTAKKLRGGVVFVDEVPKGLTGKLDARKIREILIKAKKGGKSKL
Sequence of Follistatin (Homo sapiens) (P19883 whole entry, looked up): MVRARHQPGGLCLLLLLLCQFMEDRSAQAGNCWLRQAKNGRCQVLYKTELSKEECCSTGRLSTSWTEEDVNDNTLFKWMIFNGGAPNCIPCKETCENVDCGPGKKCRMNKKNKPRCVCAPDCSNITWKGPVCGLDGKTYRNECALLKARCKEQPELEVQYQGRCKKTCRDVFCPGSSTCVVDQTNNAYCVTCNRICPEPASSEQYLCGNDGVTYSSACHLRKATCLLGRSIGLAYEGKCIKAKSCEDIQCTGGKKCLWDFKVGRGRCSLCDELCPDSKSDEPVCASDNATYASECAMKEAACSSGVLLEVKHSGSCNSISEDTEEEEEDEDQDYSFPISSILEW

With `CO[C@H]1O[C@H](CO)[C@@H](OC(=O)Nc2ccccc2)[C@H](OC(=O)Nc2ccccc2-c2ccccc2)[C@H]1OC(=O)Nc1ccccc1-c1ccccc1`, the composite z-score in the assay with Albumin (Bos taurus) was 0.925; in assay [2] it was -0.0903; in assay [3], -0.103; in assay [4] it was 0.556; in assay [5] it was 1.63; in assay [6], 0.463. The composite z-score in the assay with Sam68 (KHDRBS1) was 1.3; in [7], -0.159; in [8] it was 1.19; in assay [9], 2.03; in [10], 1.23; in assay [11] it was 1.17. The composite z-score in [12] was 0.903; in assay [13], 0.754; in assay [14], 0.292; with Lefty1, 0.601; in [16] it was 1.19. Moreover, the composite Z-score in assay [1] was 0.563 (inactive). Moreover, the z-score in assay [15] was -1.05; in [17], -0.864 (inactive).
Take `COCCOC(=O)N1C(=O)[C@@]2(c3ccccc31)[C@H](C(=O)Nc1nc3ccccc3s1)[C@H]1C(=O)O[C@H](c3ccccc3)[C@H](c3ccccc3)N1[C@@H]2c1ccc(O)cc1`: the composite z-score is 0.794 with Albumin (Bos taurus); 0.288 in [2]; -0.0551 in [3]; 0.435 in [4]; 0.903 in assay [5]; 0.418 in assay [6]. For the same compound, the composite z-score in the assay on Sam68 (KHDRBS1) worked out at 1.3; in assay [7], 0.318; in assay [8] it was 1.21; in assay [9], 1.68; in [10], 1.2; in assay [11], 0.261. In addition, the composite z-score in assay [12] came to 0.976; in assay [13] it was 1.32; in [14], 1.06; with Lefty1, 0.983; in assay [16] it was 1.16. In addition, the composite Z-score in assay [1] is -0.706 (inactive). In addition, the z-score in [15] was -2.31; in assay [17], -2.88 (inactive).
As to `Cc1ccc(S[C@]2(C(=O)NC3CC3)CC(=O)N(Cc3ccccc3C(F)(F)F)[C@@H]2c2ccc(CO)cc2I)cc1`, the composite z-score with Albumin (Bos taurus) was -1.2; in assay [2], -0.0311; in [3], -0.0708; in assay [4] it was 0.653; in [5] it was 0.898; in [6] it was 0.417. The composite z-score is 0.547 in the assay on Sam68 (KHDRBS1); -0.229 in assay [7]; -0.387 in assay [8]; -1.01 in [9]; 0.303 in assay [10]; -0.0823 in assay [11]. Further, the composite z-score in assay [12] is -0.763; in assay [13], 1.25; in assay [14] it was 0.0123; in the assay with Lefty1, -0.258; in assay [16], 0.74. Also, the composite Z-score in assay [1] was -0.275 (inactive). Also, the z-score in assay [15] was 1.57; in assay [17] it was -1.15 (inactive).
Turning to `CC(C)C[C@@H]1NC(=O)[C@@]23C(=O)N[C@@H](Cc4ccccc4)C2[C@H](C)[C@@]2(C)O[C@H]2C3/C=C/C/C=C\CNC(=O)[C@H](Cc2ccccc2)NC1=O` (stereo not given in full), the composite z-score in the assay with Albumin (Bos taurus) is 0.533; in [2] it was -0.0881; in assay [3], -0.128; in assay [4], 0.848; in [5], 0.138; in assay [6] it was 0.379. For the same compound, the composite z-score with Sam68 (KHDRBS1) is 0.456; in [7], -0.0794; in [8] it was 0.313; in [9] it was 2.15; in assay [10], 0.284; in [11], -0.0582. Also, the composite z-score in [12] was 0.894; in assay [13] it was 0.515; in [14] it was 0.31; with Lefty1 it was 0.321; in assay [16], 0.994. Also, the composite Z-score in assay [1] is 0.376 (inactive). For the same compound, the results for the z-score in assay [15] and in assay [17] were 1.22 and -0.755 (inactive), respectively.
For `CCCNC(=O)[C@@H]1c2ccccc2C(=O)N(Cc2cc(C(F)(F)F)cc(C(F)(F)F)c2)[C@H]1c1ccc(CO)cc1`, the composite z-score with Albumin (Bos taurus) was -0.419; in assay [2], -0.0343; in [3] it was -0.194; in assay [4], 0.422; in assay [5] it was 0.64; in assay [6] it was 0.227. Moreover, the composite z-score is 0.679 in the assay with Sam68 (KHDRBS1); -0.608 in [7]; 0.234 in assay [8]; 0.14 in assay [9]; 0.541 in [10]; 0.452 in assay [11]. In addition, the composite z-score in [12] amounted to 0.0967; in assay [13], 0.652; in assay [14] it was 0.213; in the assay on Lefty1, 0.0044; in assay [16], 0.14. Further, the composite Z-score in assay [1] was -0.251 (inactive). The figures for the z-score in assay [15] and in [17] were 0.904 and -0.831 (inactive), respectively.
As for `COC(=O)C1=CC(CCCO)=CC(C2CC2)N(Cc2cc3c(cc2Br)OCO3)C=C1C(=O)OC` (stereo not given), the composite z-score is 1.01 in the assay with Albumin (Bos taurus); 0.102 in assay [2]; 0.0247 in assay [3]; 0.92 in assay [4]; 2.44 in [5]; 1.65 in [6]. For the same compound, the composite z-score with Sam68 (KHDRBS1) is 1.3; in assay [7] it was -0.547; in [8], 1.07; in assay [9], 2.68; in [10], 0.86; in [11], 0.149. Also, the composite z-score in assay [12] is 0.931; in [13], -0.107; in assay [14], -0.3; with Lefty1, -0.648; in assay [16], 1.4. The composite Z-score in assay [1] was 0.305 (inactive). Moreover, the z-score in [15] is 1.27; in [17], -1.24 (inactive).
`CO[C@H]1O[C@H](CO)[C@@H](OC(=O)Nc2ccccc2)[C@H](OC(=O)Nc2ccc3c(c2)OCO3)[C@H]1OC(=O)Nc1ccc2c(c1)OCO2`: the composite z-score with Albumin (Bos taurus) was 0.06; in [2] it was 0.224; in assay [3], -0.0289; in assay [4] it was 0.599; in assay [5] it was 2.14; in [6], 0.294. Further, the composite z-score in the assay with Sam68 (KHDRBS1) is 1.29; in assay [7], -0.494; in assay [8] it was 1.18; in assay [9], 1.75; in assay [10], 1.19; in [11] it was 2.04. Moreover, the composite z-score was 0.172 in [12]; 0.612 in [13]; -0.0687 in assay [14]; 0.345 in the assay with Lefty1; 0.571 in [16]. The composite Z-score in assay [1] was 0.219 (inactive). Further, the z-score in assay [15] was 0.316; in assay [17] it was -1.63 (inactive).
As for `CC(C)CCC[C@@H](C)[C@H]1CC[C@@]2(C)C3=C(CC[C@]12C)[C@@]1(C)CC[C@H](OC(=O)CCl)C(C)(C)C1CC3` (stereo not given in full), the composite z-score is 0.256 in the assay with Albumin (Bos taurus); 0.183 in [2]; -0.0829 in [3]; 0.153 in assay [4]; 0.555 in [5]; -0.0674 in assay [6]. Moreover, the composite z-score is 0.404 in the assay with Sam68 (KHDRBS1); 0.549 in assay [7]; 0.47 in assay [8]; -0.107 in assay [9]; 0.708 in [10]; 0.272 in assay [11]. In addition, the composite z-score in assay [12] was determined as 0.649; in [13], 0.409; in assay [14] it was 0.363; in the assay on Lefty1 it was 0.327; in assay [16], 0.274. The composite Z-score in [1] is 0.222 (inactive). The z-score in assay [15] was 1.35; in assay [17] it was -1.28 (inactive).
